# Screening data: PubChem BioAssay, The Scripps Research Institute Molecular Screening Center
# bovine MsrA act: activates bovine MsrA enzyme | activation, % at 10.6 µM | purified bovine MsrA, absorbance read-out | 360,000 tested, 0.3% active; in the data active = activation above about 7.5%;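 also: 0% = vehicle and 100% = reference activator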
# PKA-R1A act: activates the PKA-R1A holoenzyme complex. P00514+P68181. PKA-R1A dissociation, Cy5-IP20 fluorescence polarization; scaled: DMSO 0%, 113 µM cGMP 100%. activation, % at 11.4 µM. 340,000 tested, 0.083% active;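 active = percent activation above the mean of all tested compounds plus 3 SD, cut at about 19% in these data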;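 also: higher means more PKAc released from R1A so a rise in polarization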
# MsrA inh: inhibitors of bovine MsrA; purified bovine MsrA, absorbance read-out; inhibition, % at 15.5 µM; 360,000 tested, 0.75% active; AID 651718; in the data active = inhibition above about 4.5%;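 also: 0% = vehicle wells with enzyme and 100% = reference inhibitor wells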
# PKA-R2B act: PKA-R2B complex activation | AID 504700 | 340,000 tested, 0.079% active | activation, % at 11.4 µM | P22694+P31323 | PKA-R2B holoenzyme dissociation, Cy5-IP20 fluorescence polarization; R2B truncated from residue 108, S112A mutant; 0% DMSO only, 100% 113 µM cGMP;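 active = activation above a cutoff set at the mean over all compounds plus 3 SD, cut at about 18% in these data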;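 also: higher means more holoenzyme dissociation and a rise in polarization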
# Target sequence (P31323 whole entry, looked up, other chains not shown, the tested form may be a part): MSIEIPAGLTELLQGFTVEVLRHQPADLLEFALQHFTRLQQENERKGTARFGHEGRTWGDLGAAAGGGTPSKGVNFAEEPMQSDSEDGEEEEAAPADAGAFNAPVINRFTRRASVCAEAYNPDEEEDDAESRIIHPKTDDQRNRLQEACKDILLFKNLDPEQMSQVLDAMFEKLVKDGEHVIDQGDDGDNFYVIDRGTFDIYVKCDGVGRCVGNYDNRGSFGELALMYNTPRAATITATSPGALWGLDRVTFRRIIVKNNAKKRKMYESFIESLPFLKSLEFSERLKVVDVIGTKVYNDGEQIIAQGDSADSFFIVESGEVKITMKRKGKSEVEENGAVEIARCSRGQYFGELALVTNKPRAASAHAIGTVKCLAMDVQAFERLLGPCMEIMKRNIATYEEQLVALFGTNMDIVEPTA
# R2B FP artifact: fluorescence polarization artifact in PKA-R2B activator counter-screen | shares compounds with PKA-R2B act | FP artifact counterscreen | AID 504796 | activation, % at 11.4 µM | 270 tested, 6% active; in the data active = activation above about 20%;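 also: Cy5 labelled IP20 peptide probe with compound but no PKA protein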
# PKA-R2B act conf: PKA-R2B complex activation, confirmation; shares compounds with PKA-R2B act; fluorescence polarization; activation, % at 11.4 µM; 270 tested, 9% active; in the data active = activation above about 19%
# Target sequence (P31323 whole entry, looked up): as the sequence (P31323 whole entry, looked up, other chains not shown, the tested form may be a part) above
# Active calls of the source: *; . = not tested or not shown. Only some compounds are listed: those with a hit (about 1.1% of all), similar ones and a draw of the others.
SMILES,bovine MsrA act,PKA-R1A act,MsrA inh,PKA-R2B act,R2B FP artifact,PKA-R2B act conf
C=C1CSc2nc(=O)c3c4c(sc3n21)CCC4,-15,-5,2,20*,-3,-3
CC(=O)NC(=S)Nc1ccc(NC(=S)NC(=O)/C=C/c2ccco2)cc1,-7,-17,0,-14,.,.
COC(=O)c1c[nH]n2c(=O)cc(CCl)nc12,-7,6,2,20*,0,1
Cc1cccc(NC(=O)C2=C(O)c3ccccc3N(C)S2(=O)=O)c1,-8,-6,2,5,.,.
CN1C2CCC1CC(NC(=O)c1cc(S(=O)(=O)N(C)C)c(Cl)cc1Cl)C2 (stereo unspecified),-2,5,0,19*,2,1
Cc1cccc(NC(=O)CSc2nc3nc4c(cc3c(=O)n2-c2ccccc2)CCCC4)c1,-7,-6,-1,-11,.,.
Cc1cc(C(=O)c2ccccc2)c(NC(=O)CN2CCOCC2)s1,-1,-15,1,18*,0,0
C/C(=N\NC(=O)c1cccnc1)c1cccc([N+](=O)[O-])c1,-8,-2,0,7,.,.
CCOc1ccc(OCc2cccc(C(=O)O)c2)cc1,-2,-11,-2,20*,3,2
Cc1ccc(N=Cc2c(O)[nH]c3ccccc23)c([N+](=O)[O-])c1,-4,3,0,19*,3,1
O=C(c1ccc(Cl)cc1)[C@@H]1[C@@H]2C(=O)N(c3ccccc3)C(=O)[C@@H]2C2c3ccccc3C=NN21 (stereo partly specified),-15,-1,0,26*,4,0
COc1ccc(C(=O)Nc2nc(C)c(C(=O)N(C)C)s2)cc1OC,1,-6,2,-1,.,.
Cc1ccc2nc(NC(=O)c3ccco3)sc2c1,-5,6,2,2,.,.
CC(C)C[C@H](NC(=O)c1nccs1)C(=O)N1CCC[C@H]1C(=O)NCc1ccccc1,.,.,0,.,.,.
O=C(c1ccc(OCC2CCCO2)cc1)N1CCN(c2ccccc2)CC1 (stereo unspecified),-10,4,-1,19*,3,5
O=S(=O)(NC1CCCC1)c1ccc(S(=O)(=O)N(Cc2cccs2)CC2CCCO2)cc1 (stereo unspecified),-13,5,1,20*,0,1
COc1ccc(C(CC(=O)N2CCCCC2)c2c(OC)cc(OC)c3c(-c4ccccc4)cc(=O)oc23)cc1 (stereo unspecified),-1,-5,0,-2,.,.
COc1ccc(CCNC(=O)Cn2c(=O)oc3cc(Cl)ccc32)cc1OC,-3,7,0,19*,0,-2
Cc1ccccc1S(=O)(=O)Cc1ccc(C(=O)NCc2ccc(F)cc2)o1,-4,2,-1,0,.,.
C(=N\n1cnnc1)/c1ccc(N2CCOCC2)cc1,-11,8,4,1,.,.
CC#CC(=O)NCC1(N(C)Cc2ccccc2)Cc2ccccc2C1,-4,5,-1,18*,6,2
Cn1cnc([N+](=O)[O-])c1Sc1nc(N)nc2c1ncn2C1OC(CO)C(O)C1O (stereo unspecified),-3,3,4,-4,.,.
Cc1ccc(C2(c3noc(CN4CCOCC4)n3)CCCC2)cc1,-6,2,-1,-2,.,.
O=C(Cc1ccc(Cl)cc1Cl)NC1CCCCCC1,-9,10,0,23*,-4,-1
Oc1ccccc1/C=N/Nc1ncc(Br)cn1,-3,-4,4,26*,3,2
SMILES,bovine MsrA act,PKA-R1A act,MsrA inh,PKA-R2B act,R2B FP artifact,PKA-R2B act conf
CC1=C(C(=O)N(C(C)C)C(C)C)CC(CC(=O)NC(c2ccccc2)c2ccccc2)C(=O)N1CCC1=CCCCC1 (stereo unspecified),-1,.,-1,.,.,.
CN(C)CCCN1C(=O)C(=O)/C(=C(/O)c2ccncc2)C1c1cccc(Br)c1 (stereo unspecified),-4,-9,2,-4,.,.
O=C1C2=C(SCCS2)C(=O)N1c1ccccc1,0,-9,0,24*,-3,-2
O=C1CCC/C1=C/Nc1cccc(F)c1,-6,-1,1,19*,5,5
Cc1ccc(OCc2cc(C(=O)NC(C)Cc3cnccn3)no2)cc1C (stereo unspecified),0,4,-2,21*,7,5
C=CCCC1CN(Cc2ccc(OC)cc2)S(=O)(=O)c2c(F)cccc2O1 (stereo unspecified),.,.,-1,.,.,.
CN1CCN(C(=O)/C(=C/c2ccc(N(C)C)cc2)NC(=O)c2ccccc2)CC1,-4,-9,4.6*,20*,6,4
Cc1cc2nc(-c3ccc[nH]c3=O)n(Cc3ccc(F)cc3)c2cc1C,-6,-15,2,-7,.,.
COC(=O)CCCC[C@@H]1SC[C@@H](NC(=O)OC)[C@@H]1NC(=O)OC,-3,9,1,8,.,.
Cc1ccc(C(=O)NC(=S)Nc2ccc(N3CCOCC3)cc2)c(C)c1,-3,-8,1,-8,.,.
Cc1cc(NC(=O)Cc2cn(C)c3ccccc23)ccc1Nc1cccnc1,.,.,0,.,.,.
CC(C)CSc1ccc(S(=O)(=O)NCC(=O)O)cc1[N+](=O)[O-],0,0,0,19*,4,0
COCC(=O)/C=C1\Sc2ccccc2N1C,-5,-2,5.1*,-10,.,.
Cc1cccc(/C=N/NC(=O)c2cc(Br)ccc2OCc2ccccc2)n1,-2,1,2,19*,8,2
Cn1c(Oc2ccccc2NCc2cccc(Br)c2)cc(=O)n(C)c1=O,-3,5,2,-9,.,.
CCOC(=O)C(=CNc1ccc2c(c1)CCN2C(C)=O)C(=O)OCC,-5,-4,4.9*,-3,.,.
Cc1cc(C)nc(N/N=C/c2ccccc2)n1,-5,-1,.,2,.,.
O=C(c1cnccn1)N1CCCC(N2CCN(c3cccc(Cl)c3)CC2)C1 (stereo unspecified),-3,-5,0,-4,.,.
Cc1cc(C)n(CC(=O)N2CCc3ccccc32)c(=O)c1C#N,-1,4,3,-7,.,.
Cc1ccccc1N1CCN(S(=O)(=O)C[C@]23CCC(CC2NC(=O)[C@@H](N)CCS(C)(=O)=O)C3(C)C)CC1 (stereo partly specified),-4,10,-2,19*,2,-2
COc1ccc(-c2noc(CN(C(=O)c3ccc4c(c3)OCO4)C(C)C)n2)cc1OC,-5,9,0,19*,-1,-5
OC(c1ccccc1)(c1ccccc1)C1CCN(CCCOc2ccc(-c3ccc(F)cc3F)cc2)CC1,.,.,1,.,.,.
Nc1ccn([C@@H]2O[C@H](C(=O)NCC(=O)N3CCOCC3)[C@@H](O)[C@H]2O)c(=O)n1,.,.,0,.,.,.
COc1ccc(CN2C[C@H](COCc3ccccc3)Oc3cccc(N4CCCC4)c3S2(=O)=O)cc1,.,.,1,.,.,.
